Experimental data taken from the supplement of paper PMC7801607.

System: Plasmodium berghei ANKA liver stage in HepG2-A16-CD81
Test: % inhibition of liver stage parasite viability (luciferase); higher = more inhibition
Conditions: 5 µM; 48 h
Description: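 Single-concentration screen of the MMV Pandemic Response Box. P. falciparum NF54 asexual blood stages: pLDH assay, 72 h at 37 °C, 2 and 20 µM, n=2. Stage IV/V gametocytes (NF54): luciferase reporter (NF54-Pfs16-GFP-Luc, 48 h), ATP bioluminescence (24 h) and PrestoBlue (48 h) at 1 and 5 µM, n=1. P. berghei liver stage (luciferase in HepG2-A16-CD81, 48 h post infection) at 5 µM, n=4. All normalised to DMSO and kill controls as % inhibition.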

Row | SMILES | % inhibition of liver stage parasite viability
1 | CCOc1noc2cc(OCCC3CCN(c4ccc(C)nn4)CC3)ccc12 | 27.3%
2 | O=C(CCCC(F)(F)F)N1CCC(c2nc(-c3nccs3)no2)CC1 | -0.37%
3 | N[C@H]1CCC[C@H]1C(=O)O | 15.8%
4 | CC(C)Oc1ccc(-n2cnc3cc(/C=C\c4ccc(C(C)(C)O)cc4)ccc32)cc1 | 20.4%
5 | CCc1nc(N)nc(N)c1C#CCc1ccccc1 | 76.9%
6 | C[C@H](NC(CC(=O)c1ccccc1C(F)(F)F)C(=O)O)c1ccccc1 (stereo not given in full) | 36.5%
7 | CC(Oc1ccc(Cl)cc1Cl)C(=O)NCc1ccc2c(c1)OCO2 (stereo not given) | 7.01%
8 | CCC(CC)[C@H](NC(C)=O)[C@@H]1[C@H](O)[C@@H](C(=O)O)C[C@H]1NC(=N)N | 24.4%
9 | Cc1nc(Nc2ccc(F)cc2)nc(N2CCc3ccccc3C2C)c1C (stereo not given) | 52.5%
10 | COc1ccc(COc2cc3oc(=O)c4cc(C(C)O)ccc4c3cc2OC)cc1 (stereo not given) | 8.21%
11 | C[C@@H](c1nc(-c2ccc(C#N)cc2)cs1)[C@](O)(Cn1cncn1)c1ccc(F)cc1F | -4.98%
12 | CCOC(=O)N1CCN(c2ccc(Cl)cc2)CC1 | 29.3%
13 | C[C@@H](NC(=O)c1ccccc1-c1ccccc1)B(O)O | 19.8%
14 | OC(Cn1cncn1)(Cn1cncn1)c1ccc(F)cc1F | 19.2%
15 | O=c1cc(NCCCN[C@@H]2CCOc3c(Br)cc(Br)cc32)[nH]c2ccsc12 | 74.7%
16 | Cc1onc(-c2ccccc2Cl)c1C(=O)N[C@@H]1C(=O)N2[C@@H]1SC(C)(C)[C@@H]2C(=O)O | 17.1%
17 | CCOc1ccc(/C=N/NC(=O)C2CC2c2ccc(C(C)(C)C)cc2)cc1OCC (stereo not given) | 11.3%
18 | COC(=O)Nc1nc2cc(Sc3ccccc3)ccc2[nH]1 | -25.4%
19 | CN(C)CC(=O)Nc1ccc2[nH]c(=O)c3ccccc3c2c1 | 9.83%
20 | Cc1onc(-c2ccccc2)c1-c1ccc(S(N)(=O)=O)cc1 | 4.19%

Row | SMILES | % inhibition of liver stage parasite viability
21 | COc1ccc(C)cc1NC(=O)c1ccc(S(=O)(=O)N2CCCCC2)cc1 | 30%
22 | CCc1c(OCC2CCC2)c2cc(F)ccc2[nH]c1=O | 12.7%
23 | C=CCN(C(=O)OCc1ccc([N+](=O)[O-])cc1)C1CCN(CC[C@](C)(CN(C)S(=O)(=O)c2ccccc2)c2ccccc2)CC1 | 42.2%
24 | CCc1oc2ccccc2c1C(=O)c1ccc(O)cc1 | 39.9%
25 | O=c1cc(OCc2ccccc2)ccn1Cc1ccccc1 | 20.3%
26 | COc1cc(C2C3=C(CC(C)(C)CC3=O)Nc3ccccc3N2C(C)=O)ccc1OCc1ccccc1 (stereo not given) | 25.5%
27 | CC(C)N(c1cc(-c2ccccc2)sc1C(=O)O)C(=O)[C@H]1CC[C@H](C)CC1 | 20.5%
28 | COc1cc(NS(=O)(=O)c2ccc(C)cc2)c2ncccc2c1 | 48.9%
29 | CC[C@@]1(O)C(=O)OCc2c1cc1n(c2=O)Cc2cc3c(CN(C)C)c(O)ccc3nc2-1 | 60.8%
30 | C[C@@H](NC(=O)c1cccc(-c2c[nH]c(-c3cc4ccccc4cn3)n2)c1)c1ccc(F)cc1 | 29.1%
31 | CCCCc1ccc(-c2cc(C(=O)O)cc(-c3ccc(Cl)cc3)n2)cc1 | 40%
32 | Cc1ccn2c(C(=O)NCc3ccccc3)c(C)nc2c1 | 20.4%
33 | Cc1cc(-c2ccccc2)c(C(=O)C(=O)Nc2ccc(N3CCN(c4ncc(F)cn4)CC3)cc2)n1C | 58.8%
34 | O=C1c2cccc3cccc(c23)C(=O)N1CC1CO1 (stereo not given) | 14.1%
35 | Nc1ccc2oc(=O)ccc2c1I | 6.97%
36 | CCCCC(CC)CNC(=N)NC(=N)NCCCCCCNC(=N)NC(=N)NCC(CC)CCCC (stereo not given) | 74%
37 | O=S(=O)(Nc1ccc(O)cc1)c1cccc2cccnc12 | -2.62%
38 | CCC[C@H](NC(=O)[C@@H]1[C@H]2CCC[C@H]2CN1C(=O)[C@@H](NC(=O)[C@@H](NC(=O)c1cnccn1)C1CCCCC1)C(C)(C)C)C(=O)C(=O)NC1CC1 | 6.72%
39 | C=C[C@]1(C)C[C@@H](OC(=O)CS[C@@H]2C[C@H]3CC[C@@H](C2)N3C)[C@]2(C)[C@H](C)CC[C@]3(CCC(=O)[C@H]32)[C@@H](C)[C@@H]1O | 53%
40 | COc1ccc(CNC(=O)C2CCN([C@H](C)c3cccc4ccccc34)CC2)cc1 | 19.6%
